This passage reports inhibition results from PubChem BioAssay AID602429 (Sanford-Burnham Center for Chemical Genomics, 2012).

Among all 360,000 compounds or so, about 1,200 (0.33%) were called active. No stated cut-off is given here; in the data, active means inhibition above about 37%; inactive means the rest. The full list was thinned out, with actives kept by preference.

Sequence of Small ubiquitin-related modifier 1 (Homo sapiens) (P63165 whole entry, looked up): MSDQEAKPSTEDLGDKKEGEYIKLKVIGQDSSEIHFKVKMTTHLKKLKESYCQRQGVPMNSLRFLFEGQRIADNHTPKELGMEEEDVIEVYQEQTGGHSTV

The assay has as its target Small ubiquitin-related modifier 1 (Homo sapiens) (UniProt P63165). Description: SUMO1 binding to interaction partners, disruption – biochemical, uHTS, primary screen (AID 602429). The settings on record: SUMO1 binding to a labelled peptide, TR-FRET, 1 h; at 20 µM; active compounds read high. In general terms: In TR-FRET formats the signal depends on donor and acceptor labels being close together.
Broadly, the inhibition is the change of the read-out against control, counted positive when it falls. On to `COc1cccc(N2C(=O)NC(=O)/C(=C\c3ccc([N+](=O)[O-])s3)C2=O)c1`, for which the inhibition is 38.1% (active).
As to `COC(=O)C1=C(c2cc3ccccc3s2)C[C@@H]2CC[C@H]1N2C(=O)NCc1cccc2ccccc12`, the inhibition is 5.43% (inactive).
Regarding `Cc1nn(Cc2ccccc2Cl)c(Cl)c1C(=O)OC(C(=O)NC(N)=O)C(C)C` (stereo not given), the inhibition is -1.52% (inactive).
The value for `CC(=O)N(C1=NCCCS1)c1ccccc1F` was -2.29% (inactive).
Take `O=C1NC(=O)C(CCOc2ccccc2)(CCc2ccccc2)C(=O)N1`: the inhibition is -4.22% (inactive).
The value for `C=C(C)C1(CCCC)C(=O)NC(=S)NC1=O` was 6.06% (inactive); that for `COc1ccc(N2C(=O)/C(=C/c3ccco3)C(=O)NC2=S)cc1` was 88.7% (active).
Next, `CCCCCn1c(=O)c(C(=O)Nc2c(C)n(C)n(-c3ccccc3)c2=O)c(O)c2ccccc21`: 4.99% (inactive); `C[C@H]1CN([C@@H](C)CO)C(=O)CCCn2nncc2CO[C@H]1CN(C)C(=O)Oc1cccc2ccccc12`: 0.0734% (inactive).
As for `CCCn1c(C(=O)c2ccccc2OC)nc2ccccc21`, the inhibition is -1.49% (inactive).
